Test results published in ChEMBL document CHEMBL3988442, “University of Dundee, Small-Polar-MMV Screening Library” (2021).
Hit rate of the full screen: of about 69,000 compounds, about 420 (0.61%) showed an effect of 50% or more. This excerpt belongs to a sample that is enriched for strong results.

biological target: T1, Histidine--tRNA ligase (Leishmania infantum) (UniProt A4I591); experiment: Leishmania infantum Histidine tRNA synthetase (LdHisRS); type: functional; parameters: scale not given: in the data most compounds retested in dose-response had high values; conditions: 30 µM
T1 sequence (whole entry): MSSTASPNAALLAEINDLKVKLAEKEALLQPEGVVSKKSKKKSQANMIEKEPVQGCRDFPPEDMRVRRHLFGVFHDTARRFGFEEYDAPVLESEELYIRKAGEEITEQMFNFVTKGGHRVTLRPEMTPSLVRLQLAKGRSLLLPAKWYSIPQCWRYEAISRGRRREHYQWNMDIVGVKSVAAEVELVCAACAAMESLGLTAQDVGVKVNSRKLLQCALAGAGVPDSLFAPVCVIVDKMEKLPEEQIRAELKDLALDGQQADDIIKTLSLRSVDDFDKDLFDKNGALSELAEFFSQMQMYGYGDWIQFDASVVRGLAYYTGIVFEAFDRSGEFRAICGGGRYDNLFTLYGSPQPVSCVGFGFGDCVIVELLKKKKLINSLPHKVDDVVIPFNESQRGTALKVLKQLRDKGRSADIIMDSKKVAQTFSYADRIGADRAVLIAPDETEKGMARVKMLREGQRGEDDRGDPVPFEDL

SMILES | Percent Effect
O=C1CC(c2ccccc2F)c2c(n3ccsc3nc2=O)N1 (stereo not given) | 11.7%
CCS(=O)(=O)Nc1ccc2c(c1)C1(CCOCC1)CN2C | 51.5%
Cc1ccc(S(=O)(=O)Nc2ccc(-n3cccc3C(=O)O)c(C)c2)cc1 | 6.25%
C[C@H](NS(C)(=O)=O)C(=O)NCc1cc(-c2ccco2)n(CC(F)(F)F)n1 | -80%
Cc1csc(N2CCN(C(=O)c3ccc(C)s3)CC2)n1 | 11.4%
COc1cncc(-n2nc(C)c(CC(C)=O)c2C)c1 | 34.2%
CCC1CN(CC(=O)NCCN2CCCCC2)c2ccccc2S1 (stereo not given) | 27.2%
CC(=O)N1CCCCC1c1nnc2n1CCNC2 (stereo not given) | 2.76%
O=C(NCc1cccs1)[C@H]1CC[C@@H]2[C@@H](CCN2Cc2ccoc2)O1 | 12.5%
Cc1nccc([C@H]2C[C@@H]3CCN(S(=O)(=O)C4CC4)C[C@H]3O2)n1 | 11.1%
CCCn1nc2c(cc1=O)CN(CC(=O)N(C)c1nccs1)CC2 | 24.6%
NC(=O)C1=NC2=NS(=O)(=O)c3ccccc3N2N1Cc1ccccc1Cl | 37.1%
O=C1O[C@@H]2CN(c3cnccn3)C[C@@H]2N1CCCc1ccc(F)cc1 | 11%
CCn1nc2c(cc1=O)CN(Cc1nc(-c3ccco3)no1)CC2 | 33%
CC(=O)N1CCO[C@@H]2CN(S(=O)(=O)c3ccc(C)cc3)CC[C@@H]2C1 | 50.9%
COc1ncc(C)cc1NC(=O)COCC(F)(F)F | 77.8%
CC1=N[C@@]2(CC[C@@H]3CN(C(=O)NC(C)C)C[C@@H]32)C(=O)N1CC1CC1 | 11.1%
CCCn1nc2c(cc1=O)CN(c1ncnc3sccc13)CC2 | 15.3%
CSc1nc(N)cc(N2C[C@@H]3CC[C@H](C2)N(CC2CC2)C3=O)n1 | 24.7%
Cn1nc2c(cc1=O)CN(Cc1nc(-c3ccsc3)no1)CC2 | 27.6%
CCC(C)CNc1ccc2oc(COC)nc2c1 (stereo not given) | 94.2%
Cc1cccc(C)c1-c1cc(NCCO)nc2[nH]ccc12 | 10%
COc1ccc(NC(=O)N2CCCC2c2ccncc2)cn1 (stereo not given) | 13.2%
c1ccc(COC[C@H]2CC[C@H]3[C@H](CCN3Cc3ccccn3)O2)nc1 | 10%
Cc1ccc2c(c1)C1(CC2)CCN(c2nncs2)CC1 | 24.8%
COc1ccccc1C(=O)NC(c1ccccn1)[C@H]1CC[C@H](CN)CC1 (stereo not given in full) | 88.4%
Cc1nnc(NCCC(=O)NCc2ccccc2)c(C#N)c1C | 31.5%
O=C(Nc1ccc(CCN2CCSCC2)cc1)NC1CC1 | 16.4%
CCN(CC)CCNC(=O)CCc1c(C)nn(-c2ccc(Cl)cc2)c1C | 7.92%
O=C(Nc1cccn(Cc2ccc(F)cc2)c1=O)c1cnc[nH]1 | 27.4%
